Screening data from PubChem BioAssay.
This is a sample that favours compounds with a hit; in the whole collection about 2.6% have one here.
A3A deaminase: blocks human APOBEC3A ssDNA deamination | P31941 | recombinant A3A, FAM/TAMRA ssDNA deamination fluorescence | inhibition, % at 20 µM | hit rate 0.41% among 330,000 | AID 493011;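 active means at least 40% inhibition at 20 µM here, with at most 30% in a related deaminase screen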;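 further: plate controls were A3A with DMSO for no effect and wells lacking A3A enzyme for full effect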
MLLE-PAM2 inh: inhibitors of microRNA-mediated deadenylation, human PABP1 MLLE binding; P11940; GST-MLLE / FITC-PAM2 fluorescence polarization; inhibition, % at 20 µM; hit rate 0.36% among 360,000; in the data active means inhibition above about 35%, passing the limit was not always enough;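 further: plate controls were DMSO wells with GST-MLLE for no effect and wells lacking GST-MLLE protein for full effect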
PABP FP inh: PABP-poly(A) binding inhibition; hit rate 1% among 290,000; calls only at 35 µM; P11940; PABP-poly(A) RNA binding, fluorescence polarization;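 further: calls also rest on retests at 20 µM and on dose response follow-up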
eIF4H FP inh: inhibitors of RNA binding by human eIF4H | eIF4H fluorescence polarization binding assay | inhibition, % at 35 µM | hit rate 0.94% among 290,000 | AID 2012;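 further: calls also rest on retests at 20 µM and on dose response follow-up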
A3G deaminase: inhibitors of human APOBEC3G DNA deaminase; Q9HC16; hit rate 0.28% among 330,000; recombinant A3G, ssDNA deamination FAM/TAMRA fluorescence; inhibition, % at 20 µM;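 active means inhibition of at least 40% at 20 µM, with no more than 30% in the related APOBEC3A deaminase screen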;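 further: plate controls were DMSO wells with A3G for no effect and wells lacking A3G enzyme for full effect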
PHOSPHO1 inh: inhibitors of human PHOSPHO1 phosphatase; Q8TCT1; recombinant PHOSPHO1, absorbance phosphatase assay; inhibition, % at 13.3 µM; hit rate 1.1% among 290,000; AID 1565; in the data active means inhibition above about 60%
Target sequence (Q8TCT1 whole entry, looked up): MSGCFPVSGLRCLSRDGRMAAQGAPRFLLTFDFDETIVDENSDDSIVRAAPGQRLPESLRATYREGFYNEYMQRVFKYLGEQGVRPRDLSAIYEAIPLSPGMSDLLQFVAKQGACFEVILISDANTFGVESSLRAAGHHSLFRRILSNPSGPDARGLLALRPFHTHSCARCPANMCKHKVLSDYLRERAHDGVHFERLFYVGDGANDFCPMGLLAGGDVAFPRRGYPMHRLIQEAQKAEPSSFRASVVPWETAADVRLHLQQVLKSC
Active calls of the source: *; i = inactive; . = not tested or not shown; + = active, no number. Unless noted, how the calls were made is not given here.

SMILES	A3A deaminase	MLLE-PAM2 inh	PABP FP inh	eIF4H FP inh	A3G deaminase	PHOSPHO1 inh
N#Cc1c(N)sc2c1CCCCCC2	4	33	i	0	-2	80*
Nc1ccc2oc(C3CCCCC3)nc2c1	4	14	i	-5	0	19
Cc1ccc(N2CC(C(=O)NCCN3CCOCC3)CC2=O)cc1C (stereo unspecified)	1	-5	i	-10	-6	32
CCOC(=O)c1c(/N=C/c2cccc([N+](=O)[O-])c2O)sc(C)c1C	2	51*	i	21	3	-32
Cc1cc(OCC(=O)Nc2cccnc2)c2c(C)cc(=O)oc2c1	5	-4	i	-4	5	38
CCOC(=O)c1[nH]c2ccc(Br)cc2c1NC(=O)CCN1CCN(C(=O)OCC)CC1	15	-33	i	2	5	65*
O=C(Nc1ccc(S(=O)(=O)Nc2nccs2)cc1)c1nn(-c2ccccc2)ccc1=O	-15	-36	i	77*	11	24
Nc1ccc(/C=C/C(=O)c2ccco2)cc1	5	-124	+	54*	3	-11
Cn1cc(/C=N/NC(=O)c2ccc(C#N)cc2F)c2ccccc21	1	3	+	4	-1	42
Cc1cc(C(=O)O)ccc1-c1ccc(/C=C2\NC(=O)N(Cc3ccccc3Cl)C2=O)o1	35	14	i	86	16	-6
COc1ccc(N(C(=O)c2ccc(S(=O)(=O)N3CCCC3)cc2)C2C=CS(=O)(=O)C2)cc1 (stereo unspecified)	1	-1	i	-12	-6	43
CCn1c(=O)c(C(=O)CN2CCN(S(=O)(=O)c3ccccc3)CC2)c(N)n(Cc2ccccc2)c1=O	8	-1	i	6	-11	48
CN(CCOc1ccc(Cl)cc1)C(=O)Cc1ccc(S(=O)(=O)N2CCOCC2)s1	-6	-9	.	.	-6	.
CCOc1ccc(NS(=O)(=O)c2ccc(C(=O)N3CCN(C(C)=O)CC3)cc2)cc1	2	2	i	-10	1	4
CCN(CC)Cc1c(C(=O)N/N=C/c2cccc3ccccc23)nnn1-c1nonc1N	-3	10	i	-11	-4	17
COC(=O)Cc1ccc2sc(-c3ccccc3)nc2c1	-1	0	i	-9	-1	22
Cc1ccc(Cn2c(=N)c(C(=O)NCc3ccco3)cc3c(=O)n4ccccc4nc32)cc1	4	-31	+	75*	7	20
COC(=O)Cc1c(C)nc2nc(NCc3ccc(Cl)cc3)[nH]n2c1=O	-1	3	i	2	-4	80*
COc1cc(C(=O)N2CCN(S(=O)(=O)c3ccc(Cl)cc3)CC2)ccc1OCC(=O)N1CCOCC1	.	3	.	.	.	.
COc1ccc(NS(=O)(=O)NC(=O)c2c[nH]c3ccccc23)cc1	-5	7	i	-2	-6	40
COc1cc2c(cc1NC(=O)Nc1ccc(F)cc1)oc1ccccc12	-2	1	+	92*	24	1
CCCCOC(=O)Nc1ccc(S(=O)(=O)Nc2ccc([N+](=O)[O-])cc2)cc1	-6	-3	+	90	-10	0
Cc1n[nH]c(=S)n(NC(=O)/C=C/C(=O)Nn2c(=S)[nH]nc(C)c2=O)c1=O	.	10	+	92*	.	26
CCc1cc(CNC(=O)c2ccc(OC3CCN(C(C)=O)CC3)c(OC)c2)on1	-6	-10	i	6	-7	67*
O=C(c1ccc2nc(-c3ccco3)c(-c3ccco3)nc2c1)N1CCN(c2ncccn2)CC1	97	24	+	85*	93	-17
SMILES	A3A deaminase	MLLE-PAM2 inh	PABP FP inh	eIF4H FP inh	A3G deaminase	PHOSPHO1 inh
COc1ccc(CCNCC(O)COc2ccc(OC)cc2C(C)(C)C)cc1 (stereo unspecified)	0	-6	i	22	-9	37
Cc1ccc(S(=O)(=O)C(CCC(=O)N2CCOCC2)S(=O)(=O)c2ccc(C)cc2)cc1	2	-4	i	-2	-2	-33
Cc1ccc(S(=O)(=O)N2CCN(C(=O)C(C)Cn3cncn3)CC2)cc1 (stereo unspecified)	-2	-5	i	1	-7	-9
COCCCNC(=O)c1ccc(N2CCCC2)c(NS(=O)(=O)c2ccc(C)cc2)c1	-2	21	i	-5	5	64*
CCOC(=O)CSC1=N/C(=C\c2cc(OC)c(OC)c(OC)c2)C(=O)N1C	-3	42*	i	-2	-8	3
CC(=O)Nc1ccc(-c2csc(NC(=O)C3CC(=O)N(c4ccc5c(c4)OCCO5)C3)n2)cc1 (stereo unspecified)	9	19	+	60*	4	44
CCCCC(Br)C(=O)Nc1ccc(S(=O)(=O)Nc2cc(C)nc(C)n2)cc1 (stereo unspecified)	-1	5	i	-1	-8	40
COc1cc(C)c(CNc2ccc(OC)c(OC)c2)cc1C	.	.	+	63*	.	7
N#CCCN(C(=O)c1ccc2c(=O)n3c(nc2c1)CCCCC3)c1ccccc1	-7	0	.	.	-9	64*
S=c1[nH]nc(-c2ccccn2)n1/N=C/c1ccc(-c2ccccc2Br)o1	.	-34	i	31	.	62*
Cc1cccnc1NC(=O)CNC(=O)c1cccs1	-4	-12	.	.	-6	.
Cc1ccc(S(=O)(=O)N2CCCCC2)cc1NC(=S)NC(=O)c1ccco1	0	40*	i	-12	-7	12
CCOc1ccccc1NC(=O)Nc1cccc(NC(C)=O)c1	3	0	i	-4	-6	-29
O=C(NC(=S)Nc1ccc(Cc2ccncc2)cc1)c1ccccc1Cl	6	43*	i	2	-3	4
Cc1ccc(OC(=O)COc2ccccc2C)c(-n2nc3ccccc3n2)c1	-5	53*	i	7	-10	24
COCCn1nnnc1C(c1ccc(Cl)cc1)N1CCSCC1 (stereo unspecified)	-6	-1	i	-5	-2	74*
CC1CC(C)CN(CC(=O)N2CCc3[nH]c4ccccc4c3C2)C1 (stereo unspecified)	-1	11	+	126*	-3	-14
COc1ccc(NC(=O)c2ccc(COCC(F)(F)C(F)F)cc2)cc1OC	-4	13	i	-6	-5	-10
COc1cc(C2C(C#N)=C(N)Oc3cc(C)oc(=O)c32)cc2c1OCO2 (stereo unspecified)	5	-21	+	69*	1	-21
CC1(C)Cc2c(c(N3CCOCC3)nc3sc4c(=O)[nH]cnc4c23)CS1	1	11	i	1	1	108*
COc1cc(NC(=O)[C@@H]2O[C@H](CO)[C@@H](O)[C@H]2O)cc(OC)c1OC	.	16	.	.	.	.
Cc1ccc(C)c(OCC(=O)Nc2cccc(S(=O)(=O)NC3=NCCCCC3)c2)c1	5	-7	i	-4	9	67*
CS(=O)(=O)N1CCCC(C(=O)Nc2ccc3c(c2)OCCO3)C1 (stereo unspecified)	-2	-1	i	-5	-1	-19
CC(C)[C@H](CO)NC(=O)[C@H]1O[C@@H](n2ccc(=O)[nH]c2=O)[C@H](O)[C@@H]1O	.	3	.	.	.	.
Cc1[nH]c(=O)cc2ccccc12	33	-115	i	1	10	94*
COc1ccccc1C(CNC(=O)CCNS(=O)(=O)c1ccc(Br)cc1)N1CCCC1 (stereo unspecified)	.	1	.	.	.	.
Nc1cc(OCC(F)(F)F)cc([N+](=O)[O-])c1	-4	-4	i	8	-6	-13
